Assay [1] in a line: qHTS assay to identify small molecule agonists of the estrogen receptor alpha (ER-alpha) signaling pathway in the presence of an antagonist - cell viability counter screen (AID 1259386).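 Note: cells exposed to compounds for 22 h at 37 °C before the viability read; nearly all actives have a fitted effect of over 30% in size.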 Note: potency is the fitted concentration of half-maximal effect. Put shortly: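 In this counter screen, compound effects on VM7Luc4E2 viability were tested in the presence of the antagonist ICI-182,780 at 10.0nM final. Compounds were dosed at 15 concentrations, exposure lasted 22hr, and the CellTiter-Fluor signal was read.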

For assay [2], the target named is Progesterone receptor (Homo sapiens) (UniProt P06401). Briefly: qHTS assay to identify small molecule agonists of the progesterone receptor (PR) signaling pathway (AID 1346784; calls by dose curve; note: % is set by controls: 0 for no effect and ±100 for the full control effect; nearly all actives have a fitted effect of over 30% in size). Put shortly: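 Seed PR-UAS-bla HEK 293T cells (2% charcoal-stripped FBS), incubate 6 hr at 37C; add compounds in DMSO, 16 hr at 37C; add LiveBLAzer B/G substrate, 2 hr RT; read fluorescence intensity.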
Chain of Progesterone receptor (Homo sapiens) (P06401 whole entry, looked up): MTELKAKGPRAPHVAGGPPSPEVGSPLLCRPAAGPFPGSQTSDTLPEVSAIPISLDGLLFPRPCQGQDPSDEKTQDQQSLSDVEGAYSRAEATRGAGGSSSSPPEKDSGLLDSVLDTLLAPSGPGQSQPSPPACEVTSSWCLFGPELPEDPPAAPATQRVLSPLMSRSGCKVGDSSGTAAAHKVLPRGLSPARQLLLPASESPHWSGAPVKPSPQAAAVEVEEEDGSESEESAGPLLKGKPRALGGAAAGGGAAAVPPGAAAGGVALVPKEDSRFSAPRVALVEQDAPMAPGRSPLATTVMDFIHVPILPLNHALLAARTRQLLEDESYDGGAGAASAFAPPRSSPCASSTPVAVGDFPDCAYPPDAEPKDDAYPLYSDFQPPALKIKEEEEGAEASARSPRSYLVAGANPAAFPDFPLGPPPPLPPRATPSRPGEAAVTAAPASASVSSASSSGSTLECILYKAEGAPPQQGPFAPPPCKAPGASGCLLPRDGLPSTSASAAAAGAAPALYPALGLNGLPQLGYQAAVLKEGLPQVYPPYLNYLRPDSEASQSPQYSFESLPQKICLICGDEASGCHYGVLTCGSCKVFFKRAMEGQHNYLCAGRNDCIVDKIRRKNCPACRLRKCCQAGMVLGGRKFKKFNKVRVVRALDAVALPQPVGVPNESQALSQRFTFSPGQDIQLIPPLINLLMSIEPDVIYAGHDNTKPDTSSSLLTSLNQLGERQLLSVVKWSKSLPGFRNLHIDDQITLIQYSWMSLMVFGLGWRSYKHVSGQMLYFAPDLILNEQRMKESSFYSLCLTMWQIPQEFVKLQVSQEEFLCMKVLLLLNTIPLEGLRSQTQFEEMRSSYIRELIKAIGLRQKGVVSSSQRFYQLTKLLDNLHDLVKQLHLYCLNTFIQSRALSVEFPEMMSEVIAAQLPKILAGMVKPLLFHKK

For assay [3] the target is unchanged. Briefly: qHTS assay to identify small molecule antagonists of the progesterone receptor (PR) signaling pathway (AID 1346795; active = well fitted inhibition curve with a large enough effect in the signal ratio in the repeat runs, not every such curve was filed as active; the % refers to the signal ratio; note: potency is the fitted concentration of half-maximal effect). Put shortly:
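Screening used a GripTite HEK293T line with PR-responsive UAS-beta-lactamase. Cells were challenged with compound in the presence of 1 nM R5020 final for 16 hr at 37C; B/G FRET substrate, 2 hr room temperature, fluorescence.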

The nature of assay [4]: qHTS assay to identify small molecule antagonists of the progesterone receptor (PR) signaling pathway - cell viability counter screen (AID 1346798). Note: series mostly up to about 92 µM; % is set by controls: 0 for no effect and ±100 for the full control effect; nearly all actives have a fitted effect of over 50% in size. Put shortly: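 Measures cytotoxicity in parallel with the PR antagonist reporter read: HEK293T PR-UAS-bla cells get compound and R5020 for 16 hr, and remaining viable cells are quantified by CellTiter-Glo luminescence.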
Assay [5] is described as follows: qHTS assay to identify small molecule agonists of the TGF-beta/Smad signaling pathway (AID 1346859; active = well fitted activation curve with a large enough effect in the signal ratio in the repeat runs, not every such curve was filed as active; the % refers to the signal ratio; note: series mostly up to about 77 µM; % is set by controls: 0 for no effect and ±100 for the full control effect). The essentials:
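Beta-lactamase reporter activity downstream of Smad binding elements was measured in stably transfected HEK 293T cells; compounds were incubated for 5 hr, substrate for 2 hr at room temperature.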
In general terms: qHTS replaces the single test concentration by a dilution series.

Assay [6] addresses Thyrotropin-releasing hormone receptor (Homo sapiens) (UniProt P34981). Put plainly: qHTS assay to identify small molecule antagonists of the thyrotropin-releasing hormone receptor (TRHR) signaling pathway (AID 1346877; active = well fitted inhibition curve with a large enough effect in the repeat runs, not every such curve was filed as active; note: series mostly up to about 51 µM; % is set by controls: 0 for no effect and ±100 for the full control effect). The essentials: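 Kinetic fluorescence (3 min, 1 s resolution) following stimulation with TRH at 1 nM final; HEK293 cells bearing human TRHR; 5 min compound preincubation at RT; concentration-response over 15 points, triplicates.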

Assay [7] shares this target. Put plainly: qHTS assay to identify small molecule agonists of the thyrotropin-releasing hormone receptor (TRHR) signaling pathway (AID 1346891; calls by dose curve;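 note: HEK293 cells expressing TRHR with calcium dye readout; series mostly up to about 58 µM; % is set by controls: 0 for no effect and ±100 for the full control effect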). The essentials: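 Overnight-plated (18 h, 37 °C, 5% CO2) TRHR-Hek293 cells; 2 h calcium dye at 37 °C; compound in DMSO; 3-min kinetic fluorescence read.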
Assay [8] in a line: Human pregnane X receptor (PXR) small molecule agonists, qHTS cell viability counter screen (AID 1346977). Note: nearly all actives have a fitted effect of over 50% in size. Note: potency is the fitted concentration of half-maximal effect. The essentials: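 After a 5hr pre-incubation, PXR-Luc HepG2 cells received compounds plus positive control in DMSO and were kept 24hr at 37C. Cell viability was quantified by fluorescence from CellTiter-Fluor added for the final hour.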
The nature of assay [9]: Caspase-3/7 induction in HepG2 cells by small molecules, qHTS assay (AID 1346978). Note: % is set by controls: 0 for no effect and ±100 for the full control effect; nearly all actives have a fitted effect of over 15% in size. Put shortly:
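Wild-type HepG2 cells (2,000/well) were settled 5 h at 37 C, 5% CO2, then exposed to compounds in DMSO for 17 h. Caspase-3/7 activity was read by luminescence 30 min after adding Caspase-Glo 3/7 reagent at room temperature.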

The target of assay [10] is Nuclear receptor subfamily 1 group I member 2 (Homo sapiens) (UniProt O75469). Put plainly: Human pregnane X receptor (PXR) small molecule agonists, qHTS assay (AID 1346982). For activation: % is set by controls: 0 for no effect and ±100 for the full control effect. Note: nearly all actives have a fitted effect of over 35% in size. Note: potency is the fitted concentration of half-maximal effect. Put shortly:
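Reporter HepG2 cells expressing PXR-Luc are cultured in charcoal-stripped FBS (5%), treated with compounds for 24 hr at 37 C, and assayed by ONE-Glo luminescence after 30 min at room temperature.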

Assay [11] addresses Nuclear receptor subfamily 1 group I member 2 (Rattus norvegicus) (UniProt Q9R1A7). Briefly: Rat pregnane X receptor (rPXR) activation by small molecules, qHTS assay (AID 1346983). Note: % is set by controls: 0 for no effect and ±100 for the full control effect; nearly all actives have a fitted effect of over 20% in size. The following applies: rPXR luciferase reporter cells, One-Glo luminescence, 24 h; max activation: hits give high values. The essentials:
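Cell-based rPXR luciferase reporter assay, 2,000 cells per well, rested 5hr at 37 C before compound addition in DMSO, then 24 hr at 37 C. One-Glo reagent was added and luminescence read after 30 min at room temperature.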

Assay [12] concerns the target Nuclear receptor subfamily 1 group I member 2 (Homo sapiens) (UniProt O75469). Put plainly: Human pregnane X receptor (PXR) activation by small molecules, qHTS assay (AID 1346985). Note: % is set by controls: 0 for no effect and ±100 for the full control effect; nearly all actives have a fitted effect of over 40% in size. Put shortly: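 DPX-2 cells (HepG2 co-transfected with a PXR response element and a CYP3A4-promoter luciferase construct) were seeded at 2,000 per well, rested 5 hr at 37C, then exposed to DMSO-dissolved compounds for 24 hr. Activation was read as luciferase luminescence.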

The nature of assay [13]: qHTS assay to identify small molecule agonists of the progesterone receptor (PR) signaling pathway - cell viability counter screen (AID 1346799; calls by dose curve; note: nearly all actives have a fitted effect of over 45% in size; note: potency is the fitted concentration of half-maximal effect). The essentials:
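Using the same plates as the PR reporter screen, HEK293T PR-UAS-bla cells received compounds for 16 hr at 37C and were then lysed with CellTiter-Glo; luminescence was read 30 min later at room temperature.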

Assay [14] can be described thus: qHTS assay to identify small molecule antagonists of the TGF-beta/Smad signaling pathway - cell viability counter screen (AID 1346824). Note: % is set by controls: 0 for no effect and ±100 for the full control effect; nearly all actives have a fitted effect of over 50% in size. Put shortly:
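SBE-bla HEK 293T cells were plated overnight at 37 C, then given compounds in DMSO plus TGF-beta1 (added as 0.25 ng/mL solution) for 5 hr. After the bla read, CellTiter-Glo was added to the same wells and luminescence read after 30 min at room temperature.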

Assay [15] is described as follows: qHTS assay to identify small molecule agonists of the TGF-beta/Smad signaling pathway - cell viability counter screen (AID 1346829). Note: top concentration of the series differs between compounds; % is set by controls: 0 for no effect and ±100 for the full control effect; nearly all actives have a fitted effect of over 45% in size. The essentials:
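SBE-bla HEK 293T cells plated overnight, compound exposure 5 hr at 37 C. Viability read in the same wells by CellTiter-Glo luminescence after 30 min at room temperature, following the beta-lactamase read.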

Assay [16] can be described thus: Caspase-3/7 induction in CHO-K1 cells by small molecules, qHTS cell viability counter screen (AID 1346979). Note: nearly all actives have a fitted effect of over 35% in size. Note: potency is the fitted concentration of half-maximal effect. Put shortly: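 Multiplexed with Caspase-Glo 3/7 in CHO-K1 cells, this counter screen added CellTiter-Fluor after 16hr of compound exposure and recorded fluorescence 1hr later.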
Assay [17] can be described thus: Caspase-3/7 induction in CHO-K1 cells by small molecules, qHTS assay (AID 1346980). Note: % is set by controls: 0 for no effect and ±100 for the full control effect; nearly all actives have a fitted effect of over 15% in size. The essentials: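 Wild-type cells were seeded at 1,500 per well and settled 5 hr at 37 C, 5% CO2, then exposed to DMSO-dissolved compounds for 17 hr. Caspase-Glo 3/7 reagent was added, and luminescence was read after 30min at room temperature.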
A short description of assay [18]: Caspase-3/7 induction in HepG2 cells by small molecules, qHTS cell viability counter screen (AID 1346981). Note: nearly all actives have a fitted effect of over 30% in size. Note: potency is the fitted concentration of half-maximal effect. The essentials:
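In this quantitative HTS counter screen, compounds delivered in DMSO were left on unmodified HepG2 cells for 16 hr at 37 C. Viability was then determined fluorometrically with CellTiter-Fluor, in parallel with caspase-3/7 induction in the same wells.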

Values without a mark were called inactive. Records with an inconclusive call do not appear. The source made the active and inactive calls. Unless noted, calls come from the whole dose curve; as a rule, active = well fitted curve in the direction sought with a large enough effect in the repeat runs; inconclusive = weak or mixed curves; inactive = no such curve, though single readings can be large; an effect the other way counts as inactive or inconclusive.

Chain of Nuclear receptor subfamily 1 group I member 2 (Homo sapiens) (O75469 whole entry, looked up): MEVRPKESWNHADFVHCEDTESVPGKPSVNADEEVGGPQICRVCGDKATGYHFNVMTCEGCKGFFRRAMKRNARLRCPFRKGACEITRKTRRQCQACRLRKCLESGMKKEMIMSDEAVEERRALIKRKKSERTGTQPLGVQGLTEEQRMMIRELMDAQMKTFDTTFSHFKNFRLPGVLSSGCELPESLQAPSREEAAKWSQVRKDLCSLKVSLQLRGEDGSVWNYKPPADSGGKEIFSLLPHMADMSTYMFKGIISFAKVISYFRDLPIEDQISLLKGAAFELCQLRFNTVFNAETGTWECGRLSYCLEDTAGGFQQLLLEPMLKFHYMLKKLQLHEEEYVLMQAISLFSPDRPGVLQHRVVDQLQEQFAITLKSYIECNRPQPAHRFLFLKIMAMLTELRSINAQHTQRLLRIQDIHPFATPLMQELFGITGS
Chain of Thyrotropin-releasing hormone receptor (Homo sapiens) (P34981 whole entry, looked up): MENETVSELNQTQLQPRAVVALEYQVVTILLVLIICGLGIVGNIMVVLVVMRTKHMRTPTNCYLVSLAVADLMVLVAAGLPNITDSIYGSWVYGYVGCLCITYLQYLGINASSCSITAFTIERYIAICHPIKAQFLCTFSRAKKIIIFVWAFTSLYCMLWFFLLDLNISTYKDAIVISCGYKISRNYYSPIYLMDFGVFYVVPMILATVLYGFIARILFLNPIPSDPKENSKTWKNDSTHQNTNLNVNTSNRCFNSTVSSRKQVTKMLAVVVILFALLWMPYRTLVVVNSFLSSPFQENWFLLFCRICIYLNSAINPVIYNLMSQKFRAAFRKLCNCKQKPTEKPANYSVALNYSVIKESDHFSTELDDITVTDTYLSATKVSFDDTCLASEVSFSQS
Chain of Nuclear receptor subfamily 1 group I member 2 (Rattus norvegicus) (Q9R1A7 whole entry, looked up): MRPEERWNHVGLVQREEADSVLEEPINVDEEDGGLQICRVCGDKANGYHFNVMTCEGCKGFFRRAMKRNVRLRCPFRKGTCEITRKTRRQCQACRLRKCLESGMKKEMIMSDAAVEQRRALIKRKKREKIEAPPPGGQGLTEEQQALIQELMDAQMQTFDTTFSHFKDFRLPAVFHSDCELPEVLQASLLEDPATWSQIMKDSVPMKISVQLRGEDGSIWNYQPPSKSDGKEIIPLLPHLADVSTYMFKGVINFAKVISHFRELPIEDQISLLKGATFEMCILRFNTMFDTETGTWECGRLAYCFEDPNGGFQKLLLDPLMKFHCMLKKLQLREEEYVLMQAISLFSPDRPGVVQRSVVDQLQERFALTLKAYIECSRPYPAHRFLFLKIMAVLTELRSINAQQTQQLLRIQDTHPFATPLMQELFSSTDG

Turning to `COc1cc(N)c(Cl)cc1C(=O)NC1CCN(CCCOc2ccc(F)cc2)CC1OC` (stereo not drawn), the Potency entry in [1], in [2], in assay [4], in [5], in assay [7] and in [9] was “inactive” throughout. Moreover, the Potency entry in [10] and in assay [12] was “inactive” each time. In addition, the Potency in assay [3] and in [8] was 29.8 µM (active) throughout. For the same compound, the compound was called inactive in assay [6]. Moreover, in assay [11], the max activation is -2.9%.

On to `CCCCN(CCN(CCCC)C(=O)N1CCOCC1)C(=O)N1CCOCC1`, for which the Potency entry in assay [1], in assay [2], in assay [14], in [15], in assay [7] and in assay [9] was “inactive” throughout. The Potency result in assay [16], in assay [17] and in assay [18] was “inactive” throughout. For the same compound, the Potency in assay [13] is 29.8 µM (active). The outcome in [6] was inactive.

As to `Cc1cccc(N(C)C(=S)Oc2ccc3c(c2)CCC3)c1`, the Potency result in [1], in assay [2], in assay [13], in assay [14], in assay [15] and in assay [5] was “inactive” each time. The Potency entry in [9], in assay [16], in [17] and in assay [18] was “inactive” each time. The Potency in [3] was 11.9 µM (active); in [10], 10.6 µM (active).

With `CC(C)(C)CC(=O)OCC(=O)[C@@]1(O)CC[C@H]2[C@@H]3CCC4=CC(=O)C=C[C@]4(C)[C@H]3[C@@H](O)C[C@@]21C`, the Potency result in [1], in [2], in assay [14], in assay [15], in assay [5] and in assay [7] was “inactive” throughout. Also, the Potency result in assay [8], in [9], in assay [17] and in assay [18] was “inactive” in each case. In addition, the Potency in [3] was 21.1 µM (active). Moreover, in assay [6], the result was inactive.

Turning to `O=[N+]([O-])c1ccc(O/N=C/c2cc(Br)c(O)c(Br)c2)c([N+](=O)[O-])c1`, the Potency is 27.2 µM (active) in assay [1], 15.3 µM (active) in [16] and 27.2 µM (active) in assay [18]. In addition, the Potency result in assay [15] and in [9] was “inactive” in each case.

With `CCCCCCCC/C=C\CCCCCCCCCCCC(=O)O`, the Potency entry in assay [1], in [2], in [4], in assay [14], in [15] and in assay [5] was “inactive” throughout. Also, the Potency result in [8], in assay [9], in [16], in assay [17], in assay [18] and in assay [10] was “inactive” each time.

As for `CC(C)=CCC/C(C)=C/CC/C(C)=C/C(=O)OCC(=O)[C@@]1(O)CC[C@H]2[C@@H]3CCC4=CC(=O)C=C[C@]4(C)[C@H]3[C@@H](O)C[C@@]21C`, the Potency entry in [2], in [15], in assay [5], in assay [7], in [8] and in assay [9] was “inactive” throughout. Further, the result in assay [6] was inactive. In addition, the results for the Potency in assay [16] and in assay [10] were 18.8 µM (active) and 1.88 µM (active), respectively.
